Source: PubChem (several laboratories)
aSyn UTR inh = MLPCN primary screen, SNCA 5' untranslated region; alpha-synuclein 5'UTR reporter, inhibitor activity; inhibition, % (tested at 7.5 µM); actives 0.82% (n = 300,000); AID 1813; in the data active means inhibition above about 60%;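 further: H4 neuroglioblastoma cells stably carrying SNCA 5'UTR luciferase fusion; 0% = DMSO wells and 100% = positive control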
BaF3 parental = reduces parental Ba/F3 cell viability, JAK2V617F counter-screen; CellTiter-Glo ATP luminescence; inhibition, % at 5.6 µM; AID 1486; actives 1.1% (n = 220,000);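 active means inhibition above a per-campaign cutoff, the mean inhibition of all tested compounds plus 3 SD, cut at about 27% in these data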;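 further: 0% = DMSO wells and 100% = JAK Inhibitor I control wells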
KLF5 inhibitor = suppresses KLF5 promoter-driven expression | DLD-1 KLF5 promoter-luciferase reporter, luminescence | inhibition, % at 5 µM | actives 0.23% (n = 290,000) | AID 1700;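 active means inhibition above a per-plate limit of that plate's mean compound inhibition plus 3 SD, cut at about 60% in these data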;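 further: 0% = DMSO wells and 100% = LY294002 at 200 µM; higher means less KLF5 promoter-driven luciferase light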
Ba/F3 V617F tox = lowers viability of Ba/F3 cells expressing EpoR and JAK2V617F. ATP luminescence. inhibition, % at 5.6 µM. actives 1.1% (n = 220,000). AID 1446;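 active means inhibition above the campaign mean plus 3 SD over all tested compounds, cut at about 24% in these data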;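 further: cytokine-independent growth of Ba/F3 cells driven by EpoR plus mutant JAK2; 0% = DMSO-treated cells and 100% = JAK inhibitor I control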
APP 5UTR inh = APP translation inhibition. SH-SY5Y APP 5'UTR-luciferase reporter, luminescence. inhibition, % at 2 µM. actives 0.82% (n = 190,000);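 active means inhibition above a set limit, derived from the sample mean plus 3 SD, cut at about 45% in these data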
IEC-6 cytotox = counter-screen for KLF5 inhibitors: cytotoxicity in IEC-6 cells | IEC-6 cytotoxicity, luminescence viability | actives 0.78% (n = 290,000) | inhibition, % at 5 µM; in the data active means inhibition above about 22%;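 further: 0% = plate median of test compound wells and 100% = cytotoxic reference compound wells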
* marks the source's active call; other numbers are inactive results; nt = no result shown. An excerpt weighted towards active compounds, which were near 2.1% of everything screened.

SMILES	aSyn UTR inh	BaF3 parental	KLF5 inhibitor	Ba/F3 V617F tox	APP 5UTR inh	IEC-6 cytotox
Cc1c(Cl)cccc1N1C(=O)c2ccccc2C1=O	-4.4	3.1	22.9	1.3	68.2*	0.7
CC(C)N1CCc2c(sc(NC(=O)CCS(=O)(=O)c3ccccc3)c2C#N)C1	-3.7	nt	-19.7	nt	nt	0.0
Cc1nc2ccc3nc(NC(=O)C4COc5ccccc5O4)sc3c2s1 (stereo unspecified)	3.1	3.6	-1.1	0.9	10.3	3.4
CCCN(CCC)CCN1C(=O)C2C(C(=O)Nc3cccc(SC)c3)C3C=CC2(O3)C1C(=O)NC1CCCCC1 (stereo unspecified)	-0.7	nt	-30.0	nt	nt	-5.1
COc1ccccc1CNC(=O)CCC(=O)n1ncc2cc(C)ccc21	-4.4	nt	-1.3	nt	nt	4.9
CC(=O)Nc1ccc(/C=N/NC(=O)CNC(=O)c2ccccc2)cc1	4.7	0.7	-41.3	-3.1	-3.2	-7.3
CCN(CC)C(=S)Nc1ccc(Cl)c(Cl)c1	-11.6	31.8*	-14.0	17.8	15.7	3.1
CCOc1ccccc1C1CC(=O)NC2=C1C(=O)CCC2 (stereo unspecified)	-46.1	5.5	23.0	-0.6	-3.5	7.8
COc1ccc(-n2ncc(Cl)c(Cl)c2=O)cc1	-154.5	-9.3	-9.7	8.6	91.5*	61.0*
C#CCSc1nnc(-c2c[nH]c3ccccc23)n1C	-34.4	48.5*	-24.9	30.1*	-53.8	-0.9
COc1ccc(N(CN2C(=O)C3CCCCC3C2=O)C(=O)c2ccco2)cc1 (stereo unspecified)	5.6	-2.8	-26.2	-5.7	nt	-0.2
O=C(Nc1ccc([N+](=O)[O-])cc1)c1ccc(Cn2cc([N+](=O)[O-])cn2)cc1	78.6*	46.2*	42.9	45.7*	4.7	12.3
C/C(=N\NC(=O)C1(C)CC1(Br)Br)c1ccc(NC(=O)c2ccc(C)o2)cc1 (stereo unspecified)	-55.9	1.2	-30.5	0.7	-15.0	6.6
C=CCN(c1ccccc1OC)S(=O)(=O)c1ccc(Cl)c(C(=O)Nc2ccc(N3CCOCC3)cc2)c1	89.2*	10.2	-3.9	14.8	17.3	-4.3
O=C(/C=C/c1ccco1)Nc1ccc(-c2nc3ccccc3[nH]2)cc1	89.3*	2.6	-37.5	11.3	86.0*	-6.0
O=S1(=O)CCN(Cc2ccc(Cl)c(C(F)(F)F)c2)CC1	26.0	0.4	-4.7	-0.8	8.8	-5.9
CCCc1nnc(NC(=O)c2nc(S(=O)(=O)Cc3cccc(C)c3)ncc2Cl)s1	-30.3	nt	4.0	nt	nt	6.9
CC(=O)N1/C(=C/c2ccc(N(C)C)cc2)C(=O)c2ccccc21	-48.2	-7.7	21.0	1.6	81.4*	21.3
CC[C@@H](C(=O)[C@@H](C)[C@@H](O)[C@H](C)CCc1ccc(C)c(O)c1C(=O)O)[C@H]1O[C@](CC)([C@H]2CC[C@](O)(CC)[C@H](C)O2)C[C@@H]1C	100.1*	nt	31.5	nt	nt	91.0*
CC(C)c1ccc(OCC(=O)NCc2ccccc2)cc1	6.5	nt	-51.9	nt	nt	-1.9
CC(C)Cc1nc2c(nnn2Cc2ccccc2F)c(=O)[nH]1	31.7	-10.5	-39.0	-1.9	nt	6.5
COc1ccc(Cc2[nH]n3c(=O)cc(C(C)C)nc3c2-c2ccccc2)cc1	71.9*	4.2	13.4	3.0	13.1	4.1
COc1ccc(N=Nc2ccc(O)c3ncccc23)cc1	43.5	4.1	-12.8	-2.9	nt	10.4
COc1ccc(-c2cc(-c3nnc(COC(=O)c4ccncc4)o3)c3ccccc3n2)cc1OC	7.0	5.0	-15.7	2.9	5.7	3.7
Cc1sc2ncnc(N3CCN(CCOc4ccc(Cl)cc4)CC3)c2c1C	-40.1	31.3*	-5.5	11.2	3.1	5.7
SMILES	aSyn UTR inh	BaF3 parental	KLF5 inhibitor	Ba/F3 V617F tox	APP 5UTR inh	IEC-6 cytotox
CN1/C(=C\C(=O)Nc2ccc(Cl)cc2)C(C)(C)c2ccccc21	-6.6	4.3	-42.3	1.4	-30.5	-2.1
COc1cc(SC)ccc1C(=O)Nc1ccc(Cl)cn1	99.7*	2.7	-134.4	0.3	-148.2	-0.8
COc1ccc(S(=O)(=O)N2CCOCC2)cc1NC(=O)CCNC(=O)c1ccc(Br)cc1	76.6*	nt	nt	nt	nt	nt
O=C(O)CCSc1nnc(-c2ccc3c(c2)OCO3)o1	66.7*	2.9	2.3	-1.5	19.2	5.7
CCCCC(=O)NC(c1cccs1)c1cc(Cl)c2cccnc2c1O (stereo unspecified)	80.3*	0.6	12.3	-0.3	72.5*	1.3
CCN1CCN(Cc2ccc(NC(=O)c3cc(NC(=O)c4cncc(-c5cccs5)c4)cc(OC)c3)cc2C(F)(F)F)CC1	108.8*	nt	-24.2	nt	nt	-1.8
CCOC(=O)Cn1c(=O)c(-c2cc(Br)ccc2N)nc2ccccc21	8.2	87.6*	-19.5	46.9*	nt	12.6
O=C(CCCN1C(=O)/C(=C/c2ccc3c(c2)OCO3)SC1=S)Nc1ccc(C(=O)O)cc1	101.6*	nt	10.4	nt	nt	3.1
O=C(N/N=C(\c1ccccc1)c1cccnc1)c1ccc(O)cc1	-1.6	nt	-47.8	nt	nt	-3.7
COc1ccc(CCC(=O)NCCS(=O)(=O)N2CCN(c3ccc(OC)cc3)CC2)cc1	13.0	nt	-5.8	nt	nt	-4.4
CCCOc1ccc(-c2c(C(=O)N/N=C(\C)c3cccs3)nnn2-c2nonc2N)cc1	0.2	nt	-6.6	nt	nt	-1.5
CCN1CCN(Cc2ccc(NC(=O)c3cc(NC(=O)C(=O)c4c[nH]c5ccccc45)cc(OC)c3)cc2C(F)(F)F)CC1	116.7*	nt	nt	nt	nt	nt
O=C(Cn1cnc2ccccc2c1=O)N1CCOCC1	20.1	-2.2	16.3	-0.6	50.5*	1.3
Cc1nnc(N/N=C/c2ccc(Br)cc2)n1N	-11.2	nt	-34.9	nt	nt	-1.5
O=C(Cc1csc(NC(=O)c2ccc(F)cc2)n1)NO	3.2	7.2	-20.0	0.9	11.0	-1.5
Cc1ccc(C(=O)N/C(=C\c2ccc(-c3cccc([N+](=O)[O-])c3)o2)C(=O)NCCCN(C)C)cc1	-16.4	nt	-22.0	nt	nt	-7.0
COc1ccc(-c2nsc3c(N4CCCCC4)ncnc23)cc1	85.4*	1.1	-24.4	-3.5	-98.2	1.6
CCn1cc(C(=O)N(C)c2ccccc2F)c2cc(OC)c(OC)cc2c1=O	5.1	nt	-23.6	nt	nt	-3.7
Cc1cc(N2CCN(C)CC2)ccc1NC(=O)c1c2c(nc3ccccc13)CCN(Cc1ccccc1)C2	91.6*	6.7	2.4	10.0	12.5	2.7
CN(C)c1cc[n+](Cc2c(Cl)cccc2Cl)cc1	7.5	80.3*	5.5	98.2*	1.6	-5.1
COc1cccc2c1C(=O)c1c(O)c3c(c(O)c1C2=O)C[C@@](O)(C(C)=O)C[C@@H]3O[C@H]1C[C@H](N)[C@H](O)[C@H](C)O1	nt	101.0*	42.5	101.8*	95.6*	90.6*
CCN(Cc1cc2cc(C)ccc2[nH]c1=O)C(=O)c1cccc([N+](=O)[O-])c1	9.6	1.8	-2.4	-3.7	nt	-2.8
Cc1cccc2sc(NNC(=O)c3ccc(S(=O)(=O)N4CCc5ccccc5C4)cc3)nc12	66.9*	6.2	24.6	-0.7	19.7	3.1
CCC1=Nc2cc(C(=O)NCc3ccco3)ccc2Sc2ccccc21	29.9	32.3*	16.0	30.2*	50.3*	35.7*
O=c1ccc(-c2ccc(S(=O)(=O)N3CCCCC3)o2)n[nH]1	0.6	nt	-8.1	nt	nt	-1.4
O=Cc1ccc2cccnc2n1	-18.7	4.5	19.9	3.0	0.9	5.9
O=C(COc1ccc(Oc2ccccc2)cc1)NCc1cn2ccccc2n1	62.4*	26.6*	21.9	31.1*	18.2	37.4*
